According to PubChem BioAssay (NCATS):
Inconclusive results are not listed. A call without a number means that no potency is given here. Active and inactive are the calls of the source. The call rests on the fitted dose curve; in most records, active means well fitted curve in the direction sought with a large enough effect; inconclusive means small, poorly fitted or top-dose-only effect, or another doubt; inactive means no such curve, though single readings can be large; an effect the other way counts as inactive or inconclusive.

Legend:
[1] = qHTS assay to identify small molecule inhibitors of chordoma cells - UCH-1 (AID 1259355); further: nearly all actives have a fitted effect of over 55% in size; further: potency means the concentration at half of the fitted maximal effect; series mostly up to about 46 µM
Method in brief: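 Cells (800/well) were seeded and left overnight at 37 C, 5% CO2, then treated with drugs at 15 concentrations plus a combination mix of auranofin, camptothecin, doxorubicin, rubitecan and topotecan. Viability after 48hr was read by CellTiter-Glo luminescence.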

[2] = qHTS assay to identify small molecule inhibitors of chordoma cells - UCH-2 (AID 1259356); further: series mostly up to about 46 µM

SMILES | Potency [1] | Potency [2]
CCCCC(=O)N(Cc1ccc(-c2ccccc2-c2nn[nH]n2)cc1)[C@@H](C(=O)O)C(C)C | inactive | inactive
CC(C)(C)C(=O)OCOC(=O)[C@@H]1N2C(=O)[C@@H](N=CN3CCCCCC3)[C@H]2SC1(C)C | inactive | 
CN=C(NC#N)Nc1ccc(C2=NNC(=O)C[C@@H]2C)cc1 | inactive | 
C[C@@H]1[C@H](O)[C@@H](C)/C=C/C=C\C=C\C=C\C=C\C=C\C=C\[C@H](O[C@@H]2O[C@H](C)[C@@H](O)[C@H](N)[C@@H]2O)C[C@@H]2O[C@](O)(C[C@@H](O)C[C@@H](O)[C@H](O)CC[C@@H](O)C[C@@H](O)CC(=O)O[C@H]1C)C[C@H](O)[C@H]2C(=O)O (stereo in doubt) | inactive | inactive
CCC(=O)O[C@@H]1CC(=O)O[C@H](C)C/C=C/C=C/[C@H](O)[C@H](C)C[C@H](CC=O)[C@H](O[C@@H]2O[C@H](C)[C@@H](O[C@H]3C[C@@](C)(O)[C@@H](OC(=O)CC)[C@H](C)O3)[C@H](N(C)C)[C@H]2O)[C@H]1OC | inactive | inactive
CC(Cc1ccc(O)c(O)c1)C(C)Cc1ccc(O)c(O)c1 (centres undefined) | inactive | 
NC(=O)c1ncn(C2OC(CO)C(O)C2O)n1 (centres undefined) | inactive | 
COC(=O)[C@H]1[C@H]2CC3c4[nH]c5ccccc5c4CCN3C[C@@H]2CC[C@@H]1O (some centres undefined) | inactive | 
O=S(=O)(O)c1cc(O)c2c(N=Nc3ccc(Nc4ccccc4)c4c(S(=O)(=O)O)cccc34)cc(S(=O)(=O)O)cc2c1 | 15.8 µM (active) | 
Cc1cn([C@H]2C[C@H](O)[C@@H](CO)O2)c(=O)[nH]c1=O | inactive | inactive
